Records with an inconclusive call do not appear. Active and inactive are the calls of the source. Unless noted, calls follow the shape of the dose curve; as a rule, active = well fitted curve in the direction sought with a large enough effect; inconclusive = small, poorly fitted or top-dose-only effect, or another doubt; inactive = no such curve, though single readings can be large; an effect the other way counts as inactive or inconclusive.
Columns and labels:
[1] = AP1 Signaling Pathway (AID 357; active = well fitted curve in either direction with a large enough effect, not every such curve was filed as active; also: % is scaled to controls: 0 for no effect and ±100 for the full control effect); conditions: ME-180 AP-1-bla reporter, EGF-induced, beta-lactamase ratio, 5 h; at 7.69 µM (top of the series) unless noted
How it was run: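 Titration-series screen for positive or negative modulators of EC50 EGF-induced signaling in ME-180 cells carrying an AP-1-driven beta-lactamase reporter. After 5 hours at 37 degrees Celsius, CCF4 460nm/530nm emission ratio gave %Activity; AC50 values derived.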

[2] = biological target: Cytochrome P450 1A2 (Homo sapiens) (UniProt P05177); experiment: p450-cyp1a2 (AID 410; calls by dose curve; also: potency is read from the fitted curve at half-maximal effect;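 as to activity change, negative = inhibition: -100% = full effect of reference inhibitor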)
Sequence of Cytochrome P450 1A2 (Homo sapiens) (P05177 whole entry, looked up): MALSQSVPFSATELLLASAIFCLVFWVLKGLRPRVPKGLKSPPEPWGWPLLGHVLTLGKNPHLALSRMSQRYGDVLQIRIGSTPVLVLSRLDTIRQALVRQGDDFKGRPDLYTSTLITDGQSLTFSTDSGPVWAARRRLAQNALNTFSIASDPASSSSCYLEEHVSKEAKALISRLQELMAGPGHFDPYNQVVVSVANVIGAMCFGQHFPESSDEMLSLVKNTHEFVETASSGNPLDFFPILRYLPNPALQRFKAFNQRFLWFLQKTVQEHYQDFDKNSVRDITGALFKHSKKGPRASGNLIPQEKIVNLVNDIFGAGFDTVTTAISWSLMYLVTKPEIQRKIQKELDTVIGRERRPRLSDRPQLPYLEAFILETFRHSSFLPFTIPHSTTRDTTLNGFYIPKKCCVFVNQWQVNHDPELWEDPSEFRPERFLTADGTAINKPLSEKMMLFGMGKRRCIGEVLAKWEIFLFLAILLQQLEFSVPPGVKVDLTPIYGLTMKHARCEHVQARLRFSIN
How it was run: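 20nM CYP1A2 with 100uM Luciferin-ME (at Km) in 100mM KPO4; compound preincubated 10 min, NADPH regeneration added, 60 min at room temperature. Luciferin quantified by luminescence after detection reagent; normalized to 57 uM furafylline.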

[3] = Stat Signaling Pathway (AID 446; active = well fitted curve in either direction with a large enough effect, not every such curve was filed as active;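 also: ME-180 cervical cancer cells given 40 pM IL-6 alongside compound; SIE-controlled beta-lactamase reporter measured as 460/530 nm FRET emission ratio; % is scaled to controls: 0 for no effect and ±100 for the full control effect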); conditions: ME-180 SIE beta-lactamase reporter, IL-6 stimulated, 5 h; at 7.69 µM (top of the series) unless noted
How it was run: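 ME-180 cells carrying a SIE-driven beta-lactamase reporter are stimulated with 40 pM IL-6 for 5 h at 37C in the presence of compound. The 460/530 nm FRET substrate ratio is read after 2.5 h at RT. Data are normalised to 300 pM IL-6 and to 125 nM JAK inhibitor controls.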

[4] = biological target: Glucocorticoid receptor (Homo sapiens) (UniProt P04150); experiment: GR-EFC Redistribution (AID 451; calls by dose curve; also: potency is read from the fitted curve at half-maximal effect); conditions: CHO-K1 GR-EFC translocation, beta-gal luminescence, 2 h
Sequence of Glucocorticoid receptor (Homo sapiens) (P04150 whole entry, looked up, the tested form may be a part): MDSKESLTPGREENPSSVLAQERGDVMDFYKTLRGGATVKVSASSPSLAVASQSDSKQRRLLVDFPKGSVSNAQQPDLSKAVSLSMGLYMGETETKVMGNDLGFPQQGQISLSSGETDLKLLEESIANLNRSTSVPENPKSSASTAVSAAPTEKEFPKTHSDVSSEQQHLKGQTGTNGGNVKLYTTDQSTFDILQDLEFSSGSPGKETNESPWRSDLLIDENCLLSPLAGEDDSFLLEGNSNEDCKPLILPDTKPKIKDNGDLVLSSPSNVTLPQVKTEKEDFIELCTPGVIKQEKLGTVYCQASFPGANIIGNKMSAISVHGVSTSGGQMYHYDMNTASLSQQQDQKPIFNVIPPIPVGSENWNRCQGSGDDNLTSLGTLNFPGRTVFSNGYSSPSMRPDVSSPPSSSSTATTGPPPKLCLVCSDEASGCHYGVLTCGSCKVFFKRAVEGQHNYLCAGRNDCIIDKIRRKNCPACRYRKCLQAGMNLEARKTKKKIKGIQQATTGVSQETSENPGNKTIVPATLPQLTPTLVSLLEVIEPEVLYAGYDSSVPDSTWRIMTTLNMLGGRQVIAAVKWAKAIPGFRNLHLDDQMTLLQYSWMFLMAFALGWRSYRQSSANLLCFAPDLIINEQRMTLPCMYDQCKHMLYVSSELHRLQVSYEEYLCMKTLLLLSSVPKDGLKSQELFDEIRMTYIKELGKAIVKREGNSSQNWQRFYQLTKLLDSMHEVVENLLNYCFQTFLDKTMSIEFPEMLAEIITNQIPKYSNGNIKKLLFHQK
How it was run: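 Translocation of GR-ED fusion to nuclear EA restores b-gal, read by luminescence after 1 h room-temperature detection. Engineered CHO-K1 biosensor cells, 1,000/well, exposed 2 h at 37 C to titrations up to 46 uM final.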

[5] = biological target: Mitogen-activated protein kinase 10 (Mus musculus) (UniProt Q61831); experiment: JNK3 AlphaScreen Assay (AID 530; active = well fitted curve in either direction with a large enough effect, not every such curve was filed as active;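 also: kinase came from lysate of stimulated human HepG2 cells; signal reports phosphorylation of biotinylated GST-cJun 1-79 at Ser73 with 10 µM ATP; % is scaled to controls: 0 for no effect and ±100 for the full control effect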)
How it was run: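 Compound titrations were preincubated 15 minutes at room temperature with substrate, antibody and pre-activated JNK3-containing HepG2 lysate. Reactions were started with 10 uM ATP and stopped with EDTA-containing bead buffer for AlphaScreen detection.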

[6] = biological target: 3',5'-cyclic-AMP phosphodiesterase 4B (Homo sapiens) (UniProt Q07343); experiment: qHTS Assay for Inhibitors of PDE-IV (AID 607; active = well fitted activation curve with a large enough effect in the main read-out, with a control signal flat, not every such curve was filed as active; also: % of control where 0% means no effect)
Sequence of 3',5'-cyclic-AMP phosphodiesterase 4B (Homo sapiens) (Q07343 whole entry, looked up): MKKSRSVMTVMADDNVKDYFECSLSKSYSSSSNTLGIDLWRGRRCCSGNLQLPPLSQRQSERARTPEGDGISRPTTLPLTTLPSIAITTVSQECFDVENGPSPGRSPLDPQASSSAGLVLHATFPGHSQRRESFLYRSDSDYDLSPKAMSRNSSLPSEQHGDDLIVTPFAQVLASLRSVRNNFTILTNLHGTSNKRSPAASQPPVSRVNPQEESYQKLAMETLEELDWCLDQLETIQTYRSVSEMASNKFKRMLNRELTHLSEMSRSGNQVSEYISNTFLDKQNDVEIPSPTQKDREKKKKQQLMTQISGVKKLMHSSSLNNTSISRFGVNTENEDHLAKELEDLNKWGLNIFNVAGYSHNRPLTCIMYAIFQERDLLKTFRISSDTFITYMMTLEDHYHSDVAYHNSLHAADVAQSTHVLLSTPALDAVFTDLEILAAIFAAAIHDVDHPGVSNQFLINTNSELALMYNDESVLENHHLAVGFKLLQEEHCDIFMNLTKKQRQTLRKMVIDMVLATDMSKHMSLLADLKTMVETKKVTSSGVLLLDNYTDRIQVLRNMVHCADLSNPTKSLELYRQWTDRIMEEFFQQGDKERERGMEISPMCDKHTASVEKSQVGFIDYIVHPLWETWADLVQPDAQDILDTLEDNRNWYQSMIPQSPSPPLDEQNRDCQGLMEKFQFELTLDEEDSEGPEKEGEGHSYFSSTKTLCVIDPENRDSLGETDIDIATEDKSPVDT
How it was run: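 HEK293 ACTOne cells with CNG channel (1000/well), endogenous PDE4; membrane potential dye, compounds up to 22.9 uM final. Fluorescence Ex 535/Em 590; RO 20-1724 (100 uM final) as reference.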

[7] = biological target: Cytochrome P450 3A4 (Homo sapiens) (UniProt P08684); experiment: qHTS Assay for Activators of Cytochrome P450 3A4 (AID 885); also: nearly all actives have a fitted effect of over 65% in size
Sequence of Cytochrome P450 3A4 (Homo sapiens) (P08684 whole entry, looked up): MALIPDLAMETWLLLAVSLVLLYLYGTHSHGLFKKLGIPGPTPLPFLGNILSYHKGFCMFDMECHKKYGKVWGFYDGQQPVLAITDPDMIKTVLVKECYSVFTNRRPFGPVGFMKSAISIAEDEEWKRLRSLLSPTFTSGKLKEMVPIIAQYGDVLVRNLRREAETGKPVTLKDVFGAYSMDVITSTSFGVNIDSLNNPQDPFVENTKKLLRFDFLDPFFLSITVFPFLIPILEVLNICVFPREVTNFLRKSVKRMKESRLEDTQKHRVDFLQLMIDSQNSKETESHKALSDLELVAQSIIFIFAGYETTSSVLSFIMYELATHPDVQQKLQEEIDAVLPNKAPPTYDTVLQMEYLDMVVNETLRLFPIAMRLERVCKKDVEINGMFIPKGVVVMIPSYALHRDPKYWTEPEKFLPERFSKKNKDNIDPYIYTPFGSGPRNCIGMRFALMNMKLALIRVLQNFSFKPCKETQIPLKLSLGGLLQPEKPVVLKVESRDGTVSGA
How it was run: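 Human CYP3A4 (20 nM) with Luciferin-PPXE at 25 uM (its KM) in 200 mM KPO4; 10 min compound preincubation, then NADPH regeneration and 60 min reaction at RT. Luciferin read by luminescence; normalized to 57 uM ketoconazole full inhibition.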

[8] = qHTS Assay for Lipid Storage Modulators (AID 1519; calls by dose curve); conditions: Drosophila S3 cells, BODIPY lipid droplet/cell ratio, laser cytometry, cells loaded with oleic acid; for activity change, negative = inhibition: at 57.5 µM (top of the series)
How it was run: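 Cells seeded at 5,000 per well were treated with compounds over a concentration series and loaded with oleic acid (400 uM, as added). Lipid droplet fluorescence (488 nm excitation, 500-530 nm channel) was read by laser-scanning cytometry and normalized to 20 uM Triacsin C.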

[9] = Primary qHTS for small molecule stabilizers of the endoplasmic reticulum resident proteome: Secreted ER Calcium Modulated Protein (SERCaMP) assay (AID 1508630); also: % is scaled to controls: 0 for no effect and ±100 for the full control effect
How it was run: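 GLuc-SERCaMP-expressing SH-SY5Y cells, pretreated 16 h with compound, are challenged with thapsigargin to empty ER calcium stores; after 4 h, coelenterazine is added directly to the medium and luminescence is imaged.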

[10] = NFAT Signaling Pathway (AID 444; active = well fitted curve in either direction with a large enough effect, not every such curve was filed as active); conditions: Jurkat NFAT-bla M1, carbachol, beta-lactamase ratio, 5 h; at 7.69 µM (top of the series) unless noted
How it was run: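 Read-out: CCF4 FRET ratio (460 nm/530 nm) after 1 h RT dye loading, used for %activity and AC50 from titration series. Cells: Jurkat NFAT-β-lactamase/M1 line, treated with compound plus 1 uM carbachol for 5 h, 37 °C.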

[11] = biological target: Glucocorticoid receptor (Homo sapiens) (UniProt P04150); experiment: GR-GFP Redistribution (AID 450;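 active = compounds whose dose series gives a full or clear partial fitted curve of increased nuclear translocation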; also: potency is read from the fitted curve at half-maximal effect); conditions: U2OS GR-GFP nuclear translocation, laser cytometry, 2 h
[12] = biological target: Cytochrome P450 3A4 (Homo sapiens) (UniProt P08684); experiment: qHTS Assay for Inhibitors and Substrates of Cytochrome P450 3A4 (AID 884); also: nearly all actives have a fitted effect of over 50% in size; also: potency is read from the fitted curve at half-maximal effect
How it was run: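 20 nM human CYP3A4 with 25 uM Luciferin-PPXE (at KM) in 200 mM KPO4, preincubated 10 min with compound; NADPH regeneration started a 60 min RT reaction. Luciferin detected by luminescence, normalized to 57 uM ketoconazole as full inhibition.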

[13] = biological target: Ubiquitin carboxyl-terminal hydrolase 1 (Homo sapiens) (UniProt O94782); experiment: Inhibitors of USP1/UAF1: Pilot qHTS (AID 504865);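 also: rhodamine fluorescence freed from ubiquitin-rhodamine substrate followed over time; top concentration of the series differs between compounds; % is scaled to controls: 0 for no effect and ±100 for the full control effect; nearly all actives have a fitted effect of over 35% in size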
How it was run: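 USP1/UAF1 complex at 1 nM preincubated 15 min at room temperature with compound, then Ub-Rho substrate added at 150 nM final. Fluorescence (480/540 nm) read kinetically in 50 mM HEPES pH 7.8, 0.5 mM EDTA, 1 mM TCEP, 0.1 mg/ml BSA, 0.01% Tween-20.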

[14] = biological target: Lysosomal acid glucosylceramidase (Homo sapiens) (UniProt P04062); experiment: Glucocerebrosidase-p2 (AID 348; in the data active = potency below about 10 µM; also: potency is read from the fitted curve at half-maximal effect); conditions: purified GBA, blue fluorogenic substrate, 40 min
Sequence of Lysosomal acid glucosylceramidase (Homo sapiens) (P04062 whole entry, looked up): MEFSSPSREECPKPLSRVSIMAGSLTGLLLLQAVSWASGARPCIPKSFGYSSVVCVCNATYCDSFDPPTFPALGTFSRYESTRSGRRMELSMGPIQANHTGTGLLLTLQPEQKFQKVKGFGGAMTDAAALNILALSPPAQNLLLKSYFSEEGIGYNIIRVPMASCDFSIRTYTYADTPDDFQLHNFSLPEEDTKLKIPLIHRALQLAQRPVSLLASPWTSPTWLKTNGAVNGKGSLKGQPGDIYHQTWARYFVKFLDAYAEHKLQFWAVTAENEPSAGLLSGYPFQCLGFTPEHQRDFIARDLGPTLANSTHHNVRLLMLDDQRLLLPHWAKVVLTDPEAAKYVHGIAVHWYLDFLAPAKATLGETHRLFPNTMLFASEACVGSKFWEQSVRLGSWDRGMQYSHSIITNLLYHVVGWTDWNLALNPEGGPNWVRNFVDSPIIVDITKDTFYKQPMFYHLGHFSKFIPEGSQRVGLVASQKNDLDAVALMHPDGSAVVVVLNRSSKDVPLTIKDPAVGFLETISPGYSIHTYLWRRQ
How it was run: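 Compounds titrated from 0.6 nM upwards against 0.2 nM enzyme in pH 5.9 citric acid/KH2PO4, taurocholate, tween-20; blue fluorogenic substrate 80 uM, 40 min room temperature, stopped and read Ex 365/Em 440 for AC50.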

[15] = biological target: Rap guanine nucleotide exchange factor 3 (Homo sapiens) (UniProt O95398); experiment: Confirmatory qHTS for antagonist of cAMP-regulated guanine nucleotide exchange factor 3 (EPAC1) (AID 1645880); also: nearly all actives have a fitted effect of over 55% in size; also: potency is read from the fitted curve at half-maximal effect;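 as to activity, negative = inhibition: plate controls were DMSO only for no effect and full effect of the ATA control for full effect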
Sequence of Rap guanine nucleotide exchange factor 3 (Homo sapiens) (O95398 whole entry, looked up): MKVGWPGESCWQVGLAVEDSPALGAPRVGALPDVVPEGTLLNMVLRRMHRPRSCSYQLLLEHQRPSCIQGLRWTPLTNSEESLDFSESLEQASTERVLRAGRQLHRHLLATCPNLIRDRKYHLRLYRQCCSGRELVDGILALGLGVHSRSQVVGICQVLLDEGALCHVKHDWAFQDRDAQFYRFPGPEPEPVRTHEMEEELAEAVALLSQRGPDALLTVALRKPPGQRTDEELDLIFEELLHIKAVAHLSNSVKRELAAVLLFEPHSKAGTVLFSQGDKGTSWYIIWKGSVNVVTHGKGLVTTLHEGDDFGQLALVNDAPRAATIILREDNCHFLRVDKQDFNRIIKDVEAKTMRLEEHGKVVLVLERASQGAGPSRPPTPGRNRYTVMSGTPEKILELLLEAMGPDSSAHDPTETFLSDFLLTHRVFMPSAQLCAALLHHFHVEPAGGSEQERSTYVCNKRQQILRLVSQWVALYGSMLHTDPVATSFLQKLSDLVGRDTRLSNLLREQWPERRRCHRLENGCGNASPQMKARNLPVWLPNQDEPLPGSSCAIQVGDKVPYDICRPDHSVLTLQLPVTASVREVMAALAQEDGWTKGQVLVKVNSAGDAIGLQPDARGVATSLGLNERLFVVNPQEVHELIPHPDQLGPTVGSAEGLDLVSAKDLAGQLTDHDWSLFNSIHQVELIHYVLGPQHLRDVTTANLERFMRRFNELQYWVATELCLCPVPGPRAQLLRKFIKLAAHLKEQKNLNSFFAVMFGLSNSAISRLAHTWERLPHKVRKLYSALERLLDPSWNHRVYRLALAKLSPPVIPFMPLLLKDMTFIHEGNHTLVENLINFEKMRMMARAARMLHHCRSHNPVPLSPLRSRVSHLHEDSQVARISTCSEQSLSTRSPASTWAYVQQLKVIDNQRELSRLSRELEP
How it was run: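 Nucleotide exchange uses 100 nM EPAC1, 250 nM RAP1B-BODIPY-GDP and 50 uM GDP, with compounds in a concentration-titration series. After 5 min at room temperature, fluorescence (480 nm ex/540 nm em) is read every 5 min for 30 min. Data are normalized to control ATA and DMSO.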

[16] = biological target: Rap guanine nucleotide exchange factor 3 (Homo sapiens) (UniProt O95398); experiment: Confirmatory qHTS for agonist of cAMP-regulated guanine nucleotide exchange factor 3 (EPAC1) (AID 1645881); also: nearly all actives have a fitted effect of over 75% in size; also: potency is read from the fitted curve at half-maximal effect;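 as to activation: EPAC1 catalysed release of BODIPY-GDP from Rap1B seen as fluorescence loss; 100% = effect of cAMP agonist control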
[17] = biological target: Rap guanine nucleotide exchange factor 4 (Homo sapiens) (UniProt Q8WZA2); experiment: Confirmatory qHTS for agonist of cAMP-regulated guanine nucleotide exchange factor 4 (EPAC2) (AID 1645884);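 also: nucleotide exchange releases bodipy-GDP from Rap1 and this lowers its fluorescence; nearly all actives have a fitted effect of over 65% in size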; also: potency is read from the fitted curve at half-maximal effect
Sequence of Rap guanine nucleotide exchange factor 4 (Homo sapiens) (Q8WZA2 whole entry, looked up): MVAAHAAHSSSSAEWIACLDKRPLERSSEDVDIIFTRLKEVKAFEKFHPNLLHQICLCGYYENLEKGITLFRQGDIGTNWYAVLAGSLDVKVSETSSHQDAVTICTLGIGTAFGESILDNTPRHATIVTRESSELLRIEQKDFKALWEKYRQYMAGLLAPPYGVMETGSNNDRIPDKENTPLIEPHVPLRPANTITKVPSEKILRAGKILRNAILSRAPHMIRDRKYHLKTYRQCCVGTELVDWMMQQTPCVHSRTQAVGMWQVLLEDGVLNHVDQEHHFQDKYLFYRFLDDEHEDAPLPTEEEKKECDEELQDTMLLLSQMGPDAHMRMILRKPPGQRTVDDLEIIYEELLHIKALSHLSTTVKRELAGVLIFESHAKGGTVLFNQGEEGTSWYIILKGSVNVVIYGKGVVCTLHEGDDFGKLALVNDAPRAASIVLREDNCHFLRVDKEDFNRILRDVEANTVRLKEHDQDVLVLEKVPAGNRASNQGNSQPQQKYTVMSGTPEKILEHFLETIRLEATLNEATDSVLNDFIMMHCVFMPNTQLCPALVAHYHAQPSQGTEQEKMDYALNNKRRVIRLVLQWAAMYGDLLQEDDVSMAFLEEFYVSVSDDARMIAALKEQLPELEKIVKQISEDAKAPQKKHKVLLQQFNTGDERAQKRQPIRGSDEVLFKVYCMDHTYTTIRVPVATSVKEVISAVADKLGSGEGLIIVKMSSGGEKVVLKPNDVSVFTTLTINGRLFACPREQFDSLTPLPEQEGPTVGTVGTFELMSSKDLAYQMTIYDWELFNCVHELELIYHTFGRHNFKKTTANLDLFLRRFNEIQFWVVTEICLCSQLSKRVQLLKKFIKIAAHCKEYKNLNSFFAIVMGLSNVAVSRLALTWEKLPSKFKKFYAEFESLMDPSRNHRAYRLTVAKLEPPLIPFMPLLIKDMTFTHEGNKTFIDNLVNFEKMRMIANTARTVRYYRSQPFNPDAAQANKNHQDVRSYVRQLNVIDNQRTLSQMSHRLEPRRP

[18] = biological target: Rap guanine nucleotide exchange factor 4 (Homo sapiens) (UniProt Q8WZA2); experiment: Confirmatory qHTS for antagonist of cAMP-regulated guanine nucleotide exchange factor 4 (EPAC2) (AID 1645885); also: % is scaled to controls: 0 for no effect and ±100 for the full control effect; nearly all actives have a fitted effect of over 25% in size
[19] = measured here: cell count channel max response
[20] = measured here: lipid channel max response

Cn1cccc1C(=O)N1CCC2(CCCN(Cc3ccncc3)C2)CC1
14.6%: max response [8, 20]
inactive: activity change, negative = inhibition [1] -7.26% | activity, negative = inhibition [3] 7.75% | Potency [4] > 46 µM | Potency [5] | Potency [6] | Potency [7] | activity change, negative = inhibition [8] 7.27% | outcome [9]
1.45%: max response [8, 19]
active: Potency [2] 15.8 µM

O=C(c1ccco1)N1CCC[C@@]2(CCN(c3ccccn3)C2)C1
30%: max response [8, 20]
22.6%: max response [8, 19]
inactive: activity change, negative = inhibition [1] 4.46% | activity change, negative = inhibition [10] -3.78% | activity, negative = inhibition [3] -0.822% | Potency [4] > 46 µM | Potency [5] | Potency [6] | activity change, negative = inhibition [8] 4.34% | outcome [9]

CS(=O)(=O)Nc1cccc(-c2nccc(-n3ccnc3)n2)c1
5%: max response [8, 20]
1.42%: max response [8, 19]
inactive: activity change, negative = inhibition [1] -9.45% | activity change, negative = inhibition [10] -0.156% | activity, negative = inhibition [3] 0.985% | Potency [11] > 46 µM | Potency [4] > 46 µM | Potency [5] | Potency [6] | Potency [7] | activity change, negative = inhibition [8] 2.72% | Potency [13] | outcome [9]
active: Potency [2] 0.2 µM | Potency [12] 1.58 µM

O=C(c1ccncc1)N1CCC[C@@]2(CCN(Cc3ccncc3)C2)C1
4.05%: max response [8, 19]
inactive: activity change, negative = inhibition [1] 14.5% | activity change, negative = inhibition [10] 3.82% | activity, negative = inhibition [3] -6.44% | Potency [4] > 46 µM | Potency [5] | Potency [6] | activity change, negative = inhibition [8] 4.83% | outcome [9]
12.8%: max response [8, 20]

c1nc(NCCN2CCOCC2)c2cc(-c3ccc4c(c3)OCO4)ccc2n1
inactive: activity change, negative = inhibition [1] -13.5% | activity change, negative = inhibition [10] 1.02% | activity, negative = inhibition [3] -4.03% | Potency [11] > 46 µM | Potency [4] > 46 µM | Potency [5] | Potency [6] | Potency [7] | activity change, negative = inhibition [8] 10.6% | Potency [13] | outcome [9]
12.8%: max response [8, 20]
active: Potency [2] 2.51 µM
2.73%: max response [8, 19]

COCCn1c(=O)c(-c2ccc(OC)cc2)nc2cnc(Nc3cccc(OC)c3)nc21
active: Potency [2] 10 µM | Potency [16] 70.6 µM | Potency [17] 70.6 µM
inactive: Potency [14] > 11.4 µM | activity change, negative = inhibition [1] -2.99% | activity, negative = inhibition [3] 3.6% | Potency [11] > 9.22 µM | Potency [4] > 46 µM | Potency [5] | Potency [6] | Potency [7] | outcome [9] | Potency [15] | Potency [18]

COc1ccc(Oc2ncc3nc(-c4ccc(F)cc4)c(=O)n(C)c3n2)cc1
18%: max response [8, 19]
24.3%: max response [8, 20]
active: Potency [2] 2 µM | Potency [12] 3.98 µM
inactive: activity change, negative = inhibition [10] -22.3% | activity, negative = inhibition [3] 12.3% | Potency [11] > 9.22 µM | Potency [4] > 46 µM | Potency [5] | Potency [6] | Potency [7] | activity change, negative = inhibition [8] 4.46% | outcome [9]

Cn1c(=O)c(CCc2ccccc2)nc2cnc(Oc3ccccc3)nc21
inactive: Potency [14] > 11.4 µM | activity change, negative = inhibition [1] -15.2% | activity change, negative = inhibition [10] -7.88% | activity, negative = inhibition [3] -2.24% | Potency [11] > 9.22 µM | Potency [4] > 46 µM | Potency [5] | Potency [6] | outcome [9] | Potency [15] | Potency [16] | Potency [17] | Potency [18]

CCCCCc1c2c(cc(O)c1C(=O)O)OC(=O)c1cc(C(=O)CCCC)c(OC)cc1O2
active: Potency [15] 42.6 µM
inactive: outcome [9] | Potency [16] | Potency [17]

COc1ccc(C(=O)N2CCC[C@@]3(CCN(C(=O)NC(C)C)C3)C2)cc1
active: Potency [2] 12.6 µM
inactive: activity change, negative = inhibition [10] 8.55% | activity, negative = inhibition [3] -9.21% | Potency [4] > 46 µM | Potency [5] | Potency [6] | Potency [7] | activity change, negative = inhibition [8] 3.48% | outcome [9]
15.8%: max response [8, 20]
8.84%: max response [8, 19]

CS(=O)(=O)c1ccc(Cn2c3c(c4cc(F)cc(F)c42)CCC[C@H]3CC(=O)O)cc1
14.3%: max response [8, 20]
inactive: Potency [2] | Potency [11] > 46 µM | Potency [4] > 46 µM | Potency [5] | Potency [7] | activity change, negative = inhibition [8] -2.09% | outcome [9]
15%: max response [8, 19]

CN(C)c1ncc2nc(-c3cc(F)cc(F)c3)c(=O)n(Cc3cccs3)c2n1
inactive: Potency [14] > 11.4 µM | Potency [11] > 9.22 µM | Potency [4] > 46 µM | Potency [6] | Potency [7] | outcome [9] | Potency [15] | Potency [16] | Potency [17] | Potency [18]
active: Potency [2] 1.58 µM | activity change, negative = inhibition [10] 110% [activator] | activity, negative = inhibition [3] 190% [activator]

O=C(O)c1cc(=O)c2cccc(O)c2[nH]1
50.3%: max response [8, 20]
inactive: Potency [12] | activity change, negative = inhibition [8] 14.6% | Potency [13] | outcome [9]
27.2%: max response [8, 19]

CNc1ncnc2ccc(-c3cccc(NS(C)(=O)=O)c3)cc12
-9.5%: max response [8, 19]
active: Potency [2] 0.316 µM
inactive: activity, negative = inhibition [3] -3.45% | Potency [11] > 46 µM | Potency [4] > 46 µM | Potency [5] | Potency [6] | Potency [7] | activity change, negative = inhibition [8] 1.53% | outcome [9]
-9.46%: max response [8, 20]

CN(C)c1ncc2nc(CCc3ccccc3)c(=O)n(Cc3ccc(F)cc3)c2n1
inactive: Potency [14] > 11.4 µM | activity change, negative = inhibition [1] 8.4% | activity change, negative = inhibition [10] -4.39% | activity, negative = inhibition [3] 13.2% | Potency [11] > 9.22 µM | Potency [4] > 46 µM | Potency [6] | Potency [7] | outcome [9] | Potency [15] | Potency [16] | Potency [17] | Potency [18]
active: Potency [2] 10 µM
